This is part of a sample that, as a whole, favours compounds with a hit. Of some 79,000 tested, about 15% had one in any assay. Calls of active or inactive are those of the source. Cut-off read from the data, not from the text of the source: active = growth inhibition above about 70%; inactive = the rest.
Assays:
[1] = NCI Yeast Anticancer Drug Screen. Data for the rad52 strain (AID 147);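 note: 0% = growth of vehicle-treated control cultures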; settings: S. cerevisiae rad52 mutant growth inhibition, hits give high values
Procedure, shortened: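 Compounds are applied to a genetically defined yeast strain lacking normal DNA damage repair, and inhibition of growth is expressed relative to cultures given vehicle only.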

[2] = NCI Yeast Anticancer Drug Screen. Data for the wt1 strain (AID 149);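 note: 0% = growth of vehicle-treated wt1 cultures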; settings: S. cerevisiae wt1 strain (SPY 50644) growth inhibition, hits give high values
Procedure, shortened: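 Vehicle-normalised growth inhibition; strain wt1; compound exposure.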

[3] = NCI Yeast Anticancer Drug Screen. Data for the rad50EPP+ strain (AID 151);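 note: 0% = growth of vehicle-treated control cultures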; settings: S. cerevisiae rad50 mutant strain, hits give high values
Procedure, shortened: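 Compounds were applied to the rad50EPP+ yeast strain, which bears a defined DNA repair alteration, and growth inhibition was determined relative to vehicle-treated cultures.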

[4] = NCI Yeast Anticancer Drug Screen. Data for the mgt1 strain (AID 153); settings: S. cerevisiae mgt1 mutant growth inhibition, hits give high values
Procedure, shortened: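 Strain: mgt1 yeast, one of a set carrying defined DNA damage repair or cell cycle control alterations. Compound-treated growth compared with vehicle.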

[5] = NCI Yeast Anticancer Drug Screen. Data for the rad50 strain (AID 155);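 note: 0% = growth of vehicle-only cultures of the same strain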; settings: S. cerevisiae rad50 strain growth inhibition, hits give high values
Procedure, shortened: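 A DNA repair-deficient yeast mutant serves as the test organism; compound-induced growth inhibition is calculated against vehicle-treated cells.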

[6] = NCI Yeast Anticancer Drug Screen. Data for the mec2-1 strain (AID 157); settings: S. cerevisiae mec2-1 strain, hits give high values
Procedure, shortened: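 Strain: mec2-1 (DNA repair/cell cycle alteration). Compound exposure, then growth measured; inhibition expressed relative to vehicle.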

[7] = NCI Yeast Anticancer Drug Screen. Data for the rad14 strain (AID 159);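 note: 0% = growth of vehicle-treated control cultures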; settings: S. cerevisiae rad14 strain growth inhibition, hits give high values
Procedure, shortened: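 Vehicle-treated cultures served as the baseline for growth inhibition of a DNA repair-mutant yeast strain exposed to each compound.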

[8] = NCI Yeast Anticancer Drug Screen. Data for the sgs1 mgt1 strain (AID 161);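 note: 0% = growth of cultures given vehicle only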; settings: S. cerevisiae sgs1 mgt1 strain, hits give high values
Procedure, shortened: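 Mutant yeast exposed to compound; growth scored against vehicle-only wells.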

[9] = NCI Yeast Anticancer Drug Screen. Data for the CLN2oe strain (AID 163);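 note: 0% = growth of vehicle-only control cultures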; settings: S. cerevisiae CLN2oe strain, hits give high values
Procedure, shortened: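 Growth of a genetically modified yeast strain is measured after compound exposure and compared with cultures given vehicle alone.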

[10] = NCI Yeast Anticancer Drug Screen. Data for the cln2 rad14 strain (AID 165);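 note: 0% = growth equal to vehicle treated cultures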; settings: S. cerevisiae cln2 rad14 strain, hits give high values
Procedure, shortened: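 Compounds are applied to the cln2 rad14 yeast strain, and growth is then compared with that of vehicle-treated cultures to give inhibition.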

[11] = NCI Yeast Anticancer Drug Screen. Data for the bub3 strain (AID 167); settings: S. cerevisiae bub3 mutant strain, hits give high values
Procedure, shortened: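 Inhibition values come from growth of compound-treated mutant yeast normalised to vehicle-treated controls.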

[12] = NCI Yeast Anticancer Drug Screen. Data for the wt2 strain (AID 169);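 note: 0% = growth of vehicle-treated yeast cultures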; settings: S. cerevisiae wt2 strain growth inhibition, hits give high values
Procedure, shortened: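 This strain belongs to a panel of yeast strains with defined genetic alterations in DNA damage repair or cell cycle control. Compounds are applied, and growth inhibition is measured against vehicle-treated cultures.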

[13] = NCI Yeast Anticancer Drug Screen. Data for the mlh1 strain (AID 171);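 note: 0% = growth of vehicle-treated control cultures of the same strain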; settings: S. cerevisiae mlh1 strain growth inhibition, hits give high values
Procedure, shortened: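 Growth of the mutant yeast strain after compound exposure, expressed as inhibition relative to vehicle-only controls.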

[14] = NCI Yeast Anticancer Drug Screen. Data for the sgs1 strain (AID 173);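 note: 0% = growth of vehicle-only control cultures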; settings: S. cerevisiae sgs1 mutant, hits give high values
Procedure, shortened: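 Growth of a yeast strain bearing a defined genetic alteration is measured after compound treatment. Inhibition is expressed relative to vehicle-only controls.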

[15] = NCI Yeast Anticancer Drug Screen. Data for the mlh1 rad18 strain (AID 175); settings: S. cerevisiae mlh1 rad18 strain growth inhibition, hits give high values
Procedure, shortened: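 Read-out is yeast growth inhibition, calculated against vehicle-only controls. The compound was applied to a strain engineered with DNA damage repair alterations.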

[16] = NCI Yeast Anticancer Drug Screen. Data for the rad18 strain (AID 177); settings: S. cerevisiae rad18 mutant growth inhibition, hits give high values
Procedure, shortened: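 Growth of the mutant yeast strain after compound exposure, normalised to vehicle-only cultures.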

[17] = at 5.0 µM (retest, dose inferred, filed as 0.5)
[18] = at 50.0 µM (retest, dose inferred, filed as 5.0)

Measured: growth inhibition

CCCCCCCCCCCCNC(C)=O
active: [5]; [18] 93% | [5]; at 50.0 µM 81.3% | [5]; at 100.0 µM 90% | [6]; [18] 78% | [6]; at 50.0 µM 83% | [8]; [18] 88% | [8]; at 50.0 µM 81% | [11]; [18] 91% | [11]; at 50.0 µM 80% | [13]; at 100.0 µM 72% | [15]; [18] 94% | [15]; at 50.0 µM 91.8%
inactive: [1]; at 1.2 µM -5% | [1]; at 3.7 µM -7% | [1]; at 11.0 µM -8% | [1]; at 33.0 µM -12% | [1]; at 100.0 µM 54% | [2]; at 1.2 µM -6% | [2]; at 3.7 µM -6% | [2]; at 11.0 µM -8% | [2]; at 33.0 µM -7% | [2]; at 100.0 µM 9% | [3]; at 1.2 µM -2% | [3]; at 3.7 µM 1% | [3]; at 11.0 µM 7% | [3]; at 33.0 µM 14% | [3]; at 100.0 µM 26% | [4]; at 1.2 µM -2% | [4]; at 3.7 µM -6% | [4]; at 11.0 µM -5% | [4]; at 33.0 µM -14% | [4]; at 100.0 µM 14% | [5]; at 1.2 µM -10% | [5]; at 3.7 µM -8% | [5]; [17] -165% | [5]; at 11.0 µM 2% | [5]; at 33.0 µM 3% | [6]; at 1.2 µM 2% | [6]; at 3.7 µM -3% | [6]; [17] -47% | [6]; at 11.0 µM 8% | [6]; at 33.0 µM 3% | [6]; at 100.0 µM 3% | [7]; at 1.2 µM -3% | [7]; at 3.7 µM 0% | [7]; at 11.0 µM -2% | [7]; at 33.0 µM 1% | [7]; at 100.0 µM 40% | [8]; [17] -63% | [9]; at 1.2 µM -1% | [9]; at 3.7 µM -1% | [9]; at 11.0 µM 0% | [9]; at 33.0 µM -4% | [9]; at 100.0 µM -2% | [10]; [17] -61% | [10]; [18] -2% | [10]; at 50.0 µM 15.3% | [11]; at 1.2 µM -9% | [11]; at 3.7 µM -3% | [11]; [17] -62% | [11]; at 11.0 µM -2% | [11]; at 33.0 µM -1% | [11]; at 100.0 µM 13% | [12]; at 1.2 µM -2% | [12]; at 3.7 µM -1% | [12]; at 11.0 µM -3% | [12]; at 33.0 µM -7% | [12]; at 100.0 µM 24% | [13]; at 1.2 µM 6% | [13]; at 3.7 µM -8% | [13]; at 11.0 µM -4% | [13]; at 33.0 µM -6% | [14]; at 1.2 µM -2% | [14]; at 3.7 µM -3% | [14]; at 11.0 µM -3% | [14]; at 33.0 µM -4% | [14]; at 100.0 µM 43% | [15]; [17] -116% | [16]; at 1.2 µM -4% | [16]; at 3.7 µM -4% | [16]; at 11.0 µM -2% | [16]; at 33.0 µM -3% | [16]; at 100.0 µM 61%
